# In the library only some 3.1% were active in any assay of this set; here they are far more common.
# Bst PK mod = modulators of Bacillus stearothermophilus pyruvate kinase; purified pyruvate kinase, luminescence ATP production; ribose 5-phosphate activator present at AC10; Potency, µM; actives 1.2% (n = 51,000); AID 361; in the data active = potency below about 11 µM; inconclusive = mostly about 12 µM to 25 µM;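 the screen sought inhibitors and activators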;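 note: scaled between full activation by ribose 5 phosphate and full inhibition by luteolin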
# Casp1 inh = caspase-1 (human) inhibition, allosteric or competitive; Caspase-1 enzyme, Ac-WEHD-AFC fluorogenic rate; Potency, µM (top dose mostly 57.5 µM), for the others: top-dose activity change, negative = inhibition, most hits filed as inhibitors; P29466; actives 0.03% (n = 75,000); AID 900;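 note: plate controls were vehicle for no effect and no substrate for full effect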
# Target sequence (P29466 120-297 limits assumed): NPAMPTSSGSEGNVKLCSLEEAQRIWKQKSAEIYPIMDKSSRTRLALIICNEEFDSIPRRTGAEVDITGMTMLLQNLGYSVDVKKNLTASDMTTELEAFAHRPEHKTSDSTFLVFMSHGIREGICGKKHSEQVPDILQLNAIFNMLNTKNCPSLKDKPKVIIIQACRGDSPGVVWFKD
# Target sequence (P29466 317-404 limits assumed): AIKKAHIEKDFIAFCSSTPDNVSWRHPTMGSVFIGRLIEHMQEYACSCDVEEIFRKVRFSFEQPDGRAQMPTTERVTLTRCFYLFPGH
# Casp7 inh = allosteric or competitive inhibitors of human caspase-7; recombinant caspase-7, Ac-DEVD-AFC fluorescence rate; Potency, µM (top dose mostly 57.5 µM), for the others: at the highest dose activity change, negative = inhibition, usual class: inhibitors; actives 0.02% (n = 75,000); active = well fitted inhibition curve with a large enough effect in the main read-out, with a control signal flat, not every such curve was filed as active; inconclusive = small, poorly fitted or top-dose-only effect, or a change in a side signal; note: % of control where 0% means no effect
# Target sequence (P55210 24-198 limits assumed): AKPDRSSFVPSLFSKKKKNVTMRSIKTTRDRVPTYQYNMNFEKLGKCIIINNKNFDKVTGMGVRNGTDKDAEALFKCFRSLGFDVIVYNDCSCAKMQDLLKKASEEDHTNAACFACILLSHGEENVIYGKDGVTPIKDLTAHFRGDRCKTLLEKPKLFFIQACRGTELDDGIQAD
# Target sequence (P55210 207-303 limits assumed): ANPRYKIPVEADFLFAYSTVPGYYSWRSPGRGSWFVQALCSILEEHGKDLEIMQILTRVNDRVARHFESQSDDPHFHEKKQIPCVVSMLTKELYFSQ
# FLuc inh = firefly luciferase inhibition; P08659; actives 2.2% (n = 72,000); purified firefly luciferase, luminescence, 8 min; AID 411; Potency, µM (titrated, usually from 57.1 µM), for inactives: at the highest dose activity change, negative = inhibition, usual class: inhibitors; note: % is set by controls: 0 for no effect and ±100 for the full control effect; nearly all actives have a fitted effect of over 40% in size
#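 Substrate buffer containing 10 uM ATP (pH 7.2 imidazole, Mg2+, KCl, detergent, BSA) is dispensed, compound pinned in, then luciferase/luciferin detector mix added. After 8 min at ambient temperature, light output is measured.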
# GBA mod = modulators of human glucocerebrosidase. purified enzyme, resorufin glucoside fluorescence (screen aimed at inhibitors), 20 min. Potency, µM. AID 360. actives 1.1% (n = 48,000); in the data active = potency below about 15 µM; inconclusive = mostly about 16 µM to 33 µM;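 note: the screen sought inhibitors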
#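 Normal human glucocerebrosidase (0.2 nM final) was assayed with resorufin β-D-glucopyranoside (30 uM final) in 50mM citric acid/KH2PO4, 10mM sodium taurocholate, 0.01% tween-20, pH 5.9. Compounds were titrated; fluorescence (Ex 548, Em 600) read after 20 min at RT.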
# * = called active by the depositor; i = inactive; ? = inconclusive; · = no result shown; ! = repeats disagree; [ ] = another dose, or the depositor's remark. Unless noted, calls come from the whole dose curve; as a rule, active = well fitted inhibition curve with a large enough effect; inconclusive = small, poorly fitted or top-dose-only effect; inactive = flat fitted curve, though single readings scatter. Potency is the fitted concentration of half-maximal effect.
SMILES,Bst PK mod,Casp1 inh,Casp7 inh,FLuc inh,GBA mod
Cc1nnc(SC(C)C(=O)Nc2ccc3c(c2)OCCO3)s1 (centres undefined),>57,1%,-1%,-4%,>77
Cc1cc(Nc2ccc(N=Nc3ccc(O)c4ncccc34)cc2)nc(C)n1,·,-1%[11.5 µM],-3%[11.5 µM],-2%[11.4 µM],·
Cc1ccnc(NC(=O)CCC2CCCCC2)c1,·,1%,-1%,20µM*,i
NC(=O)c1ccc(-c2ccc(Br)cc2)o1,5.1*,-3%,-2%,-24%,>77
Cc1cc(N)n2ncc(-c3ccccc3)c2n1,4.8*,0%,-3%,25µM*,·
O=C(OCc1c(Cl)cccc1Cl)c1cccnc1,9.2*,-1%,-2%,1%,>77
COc1ccccc1N1CCN(Cc2nc(N)nc(Nc3ccccc3)n2)CC1,>57,-3%,0%,-2%,4.8*
COc1ccc(-c2cn3cc(C)ccc3n2)cc1OC,1.8*,-10%,-3%,2.5µM*,·
Cc1nc2ccc3nc(NC(=O)c4ccc5c(c4)OCCO5)sc3c2s1,>57,-1%,0%,-4%,>77
NC(=O)C/C=C\CC(N)=O,·,2%[11.5 µM],3%[11.5 µM],2%[11.4 µM],·
CC1CCc2nc(NC(=O)Cc3cccs3)sc2C1 (centres undefined),·,0%,-5%,-25%,>77
Cc1ccc(C(=O)Nc2ccccc2N2CCOCC2)c(C)c1,·,-3%,-1%,·,·
CC(C)(C)CC(C)(C)c1cc(O)c(O)c(CN2CCCCC2)c1,·,1%[11.5 µM],-1%[11.5 µM],-2%[11.4 µM],·
O=C(OCc1c(Cl)cccc1Cl)c1ccccn1,3.8*,2%,-1%,0%,>77
O=C(Nc1nc(-c2nc3ccccc3s2)cs1)C1CC1,·,3%,1%,5µM*,·
COc1ccc(-c2noc(-c3cc(C)cc(C)c3)n2)cc1OC,·,-4%,-1%,-1%,·
Clc1ccc2oc(-c3ccccn3)nc2c1,?,0%,2%,16µM*,>77
O=C(O)c1cc(O)c2c(c1)[C@H]([C@H]1c3cc(C(=O)O)cc(O)c3C(=O)c3c(O[C@@H]4OC(CO)C(O)C(O)C4O)cccc31)c1cccc(O[C@@H]3OC(CO)C(O)C(O)C3O)c1C2=O (some centres undefined),·,25µM*,10µM*,·,·
Cc1nc2sccn2c1-c1nc(-c2cc3ccccc3o2)cs1,?,-3%,-2%,-14%,·
COc1ccc2nc(Nc3nc(C)c(C(C)=O)s3)sc2c1,·,?,-16%,16µM*,>77
COCCN1Cc2cccc(C(=O)Nc3cccc(OC)c3)c2C1=O,·,1%,1%,-5%,>77
O=C(CC1Nc2ccccc2NC1=O)c1ccccc1 (centres undefined),·,?,-28%,13µM*,·
CCc1nnc(NC(=O)CSc2nnc(CNc3ccc(Cl)cc3)o2)s1,>57,-3%,-3%,3%,15*
N#Cc1c(NC(=O)c2ccc(Cn3cc(Br)cn3)o2)sc2c1CCCCCC2,>57,-7%,-11%,1%,>77
CC1(C)Cc2c(sc(NC(=O)c3ccc(Br)o3)c2C#N)CO1,·,·,·,10µM*,·
SMILES,Bst PK mod,Casp1 inh,Casp7 inh,FLuc inh,GBA mod
Cc1ncsc1C(=O)Nc1nc2c(s1)CCCC2,i,0%,1%,20µM*,>77
C1CCCNCC1,·,-4%,2%,·,·
CCCCCCCCCCCCCCC1CO1 (centres undefined),·,-3%,-1%,·,·
O=C(COC(=O)c1cccs1)c1ccccc1,?,1%,-1%,5µM*,>77
CCCCOC(=O)Nc1ccc(N2CCCCC2)cc1,·,-3%,-1%,13µM*,·
CCOC(=O)c1c(C)nc(-c2ccccc2)nc1N,i,-1%,-1%,25µM*,>77
Cc1ccc(C(=O)Nc2ccccc2C(=O)NC(CC(=O)O)C(=O)O)cc1 (centres undefined),·,0%,-1%,32µM*,10*
CC(=O)Nc1ccc2c(c1)/C(=C/c1ccc([N+](C)(C)C)cc1)c1ccccc1-2,·,0%[11.5 µM],-1%[11.5 µM],-1%[11.4 µM],·
CC(C)(C)c1ccc(S(=O)(=O)/C=C\C#N)cc1,·,-2%,-2%,-28%,·
Nc1ncnc2c([C@@H]3O[C@@H](CO)[C@H](O)[C@@H]3O)nsc12,·,-2%[11.5 µM],1%[11.5 µM],2%[11.4 µM],·
CC(C)c1cc(C(=O)Nc2cc(Cl)ccc2O)no1,·,0%,0%,16µM*,>77
COc1cccc(-c2cc(=O)c3cc(O)ccc3o2)c1,·,0%,1%,-12%[11.4 µM],·
O=C(NCc1cccnc1)c1cccc(NC(=O)c2ccco2)c1,>57,5%,1%,-1%,>77
CS(=O)(=O)c1ccc2nc(NC(=O)c3ccco3)sc2c1,·,-3%,0%,4µM*,·
CCOC(=O)c1oc2nc3c(cc2c1N)COC(C)(C)C3,>11,-7%,-6%,-27%,>77
CCCCNC(=O)c1ccc(Cc2nc3ccccc3[nH]2)cc1,·,-2%,-3%,·,·
N=c1cc(C2(O)CCCCC2)n2c(nc3ccccc32)s1,1.1*,1%,-2%,1µM*,>77
c1csc(-c2nc3ccccc3[nH]2)c1,·,0%,0%,?,>77
Cn1cccc1-c1nc2ccc(NC(=O)c3ccccc3)cc2[nH]1,·,-1%,2%,-17%,·
COc1ccccc1NC(=O)c1cc2ccccc2o/c1=N\O,>57,-1%,0%,-10%,·
COc1cc(N=C(N)N=C(N)N)c2ncccc2c1,·,-4%[11.5 µM],1%[11.5 µM],2%[11.4 µM],·
COc1cccc(-c2cc(C(=O)N3CCCc4ccccc43)no2)c1,·,-6%,-2%,-23%,>77
O=C(COc1ccc(F)cc1)Nc1nccs1,·,-6%,2%,13µM*,·
CCOC(=O)c1cnc2c(-c3ccccc3)c(C)nn2c1N,>57,0%,-3%,1%,>77
NC(=O)c1c(NC(=O)c2cc3ccccc3o2)sc2c1CCC2,·,-15%,-18%,3.2µM*,>77
SMILES,Bst PK mod,Casp1 inh,Casp7 inh,FLuc inh,GBA mod
CC(=O)c1c(C)n(C)c2ccc(OC(=O)c3ccco3)cc12,8.4*,1%,1%,-1%,>77
CC1(C)Cc2c(sc3nc(-c4cccs4)n(N)c(=O)c23)CO1,i,·,-28%,13µM*,>77
Cc1c(C(=O)O)cnc2cc(-c3ccc(Cl)cc3)nn12,·,1%,1%,13µM*,·
Cc1cc2nc(-c3cccc(NC(=O)c4ccc(Br)o4)c3C)oc2cc1C,·,-4%,-1%,7.9µM*,·
O=C1OC(=O)[C@@H]2[C@@H]1[C@@H]1CC[C@H]2O1,·,3%,1%,1%[11.4 µM],·
O=c1/c(=C\c2cccnc2)sc2nc3ccccc3n12,·,0%,-1%,-10%,>77
CCOC(=O)C1CCCN(C(=O)c2cc3nc(-c4cccc(OC)c4)cc(C(F)(F)F)n3n2)C1 (centres undefined),>57,?,?,0%,7.2*
N=C(N)SCCSC(=N)N,·,6%[11.5 µM],1%[11.5 µM],-1%[11.4 µM],·
C=CCSc1nnc(-c2cccnc2)o1,·,1%,-2%,-1%,·
COC(=O)c1ccc(NC(=O)c2ccccc2NS(C)(=O)=O)cc1,·,-1%,-2%,16µM*,>77
Cc1cccc(Nc2nc(-c3ccccn3)cs2)n1,>57,-1%,0%,0%,i
Cc1cc(C)c(-c2cc([C@H](C)O/N=C\[C@@H](C)[C@H](OCc3ccccc3)C(C)C)on2)c(C)c1,·,-3%[11.5 µM],-6%[11.5 µM],1%[11.4 µM],·
CC1CCc2c(sc3nc(C4CC4)nc(SCC(=O)NCc4ccco4)c23)C1 (centres undefined),·,-1%,-4%,-16%,>77
Cc1cc(S(=O)(=O)N(Cc2ccccc2)Cc2ccc(N(C)C)cc2)ccc1-n1cnnn1,>57,-3%,-2%,-1%,8.5*
O=C(c1cc(-c2ccc(Cl)cc2Cl)on1)N1CCOCC1,6.3*,-1%,-2%,7.9µM*,>77
